D2 ag-1 – agonists of human D2 dopamine receptor (beta-arrestin); activation, % (no concentration beside the values); P14416; 0.084% of 360,000 active; AID 624465; DiscoveRx PathHunter D2 beta-arrestin, luminescence, 90 min; 100% = 57 uM dopamine signal; in the data active = activation above about 40%; inconclusive = between about 15% and that limit
Target sequence (P14416 whole entry, looked up): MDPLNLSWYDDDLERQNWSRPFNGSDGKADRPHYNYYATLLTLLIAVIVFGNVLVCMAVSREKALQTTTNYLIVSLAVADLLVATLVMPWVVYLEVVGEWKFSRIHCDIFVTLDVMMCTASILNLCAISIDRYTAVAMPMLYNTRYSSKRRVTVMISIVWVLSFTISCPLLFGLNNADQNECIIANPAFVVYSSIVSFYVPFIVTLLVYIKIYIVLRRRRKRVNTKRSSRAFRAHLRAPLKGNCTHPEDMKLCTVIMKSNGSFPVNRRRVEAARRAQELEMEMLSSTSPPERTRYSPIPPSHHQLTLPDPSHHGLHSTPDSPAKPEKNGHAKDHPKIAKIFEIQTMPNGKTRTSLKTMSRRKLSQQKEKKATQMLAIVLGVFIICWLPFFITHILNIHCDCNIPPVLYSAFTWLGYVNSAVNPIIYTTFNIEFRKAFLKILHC
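DiscoveRx PathHunter D2 beta-arrestin cells (2,100/well) attached overnight, then compound-stimulated 90 min at 37 C in HBSS/10 mM HEPES/0.1% Tween-20 buffer; beta-galactosidase complementation read by luminescence after 1 h at ambient temperature. Dopamine 57 uM final (EC100) as control.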
D2 PAM-1 – potentiates the human D2 dopamine receptor allosterically | P14416 | DiscoveRx D2 beta-arrestin cells, luminescence, 90 min; 100% = 57 uM dopamine signal | potentiation, % (concentration not given with the values) | 0.23% of 360,000 active | AID 624464; in the data active = potentiation above about 50%; inconclusive = mostly about 30% to 49%
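PathHunter D2 cells, attached overnight at 37 deg C, received compound in DMSO plus dopamine at EC20 (50 nM final) for 90 min at 37 deg C. Beta-arrestin recruitment was read as luminescence after 1 h with detection reagent at ambient temperature.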
D2 antagonist – D2 dopamine receptor (human) antagonism; 2% of 340,000 active; AID 485344; HEK293 TREx D2 cells, calcium flux, dopamine EC80; inhibition, % at 10 µM; in the data active = inhibition above about 30%; inactive = below that, where a call was filed; also: 0% is about no effect
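In this primary screen, negative modulation is detected by tracking calcium flux after an EC80 dopamine challenge in inducible HEK293 T-REx D2 cells preexposed to test compound for 180 s.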
D2 PAM-2 – positively modulates the human D2 dopamine receptor allosterically | P14416 | HEK293 T-REx D2, calcium flux, EC20 dopamine potentiation | potentiation, % at 10 µM | 0.34% of 340,000 active | AID 485347;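 active = potentiation over 3 SD above the plate norm, cut at about 30% in these data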; also: 0% is about no effect
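Using a no-wash calcium dye in inducible, force-coupled HEK293 Trex cells expressing D2, we tracked fluorescence each second for 180 s after compound, then for 180 s after EC20 dopamine to detect augmented signalling.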
D2 ag-2 – activates the human D2 dopamine receptor | activation, % at 2 µM | P14416 | HEK293 T-REx D2 cells, calcium flux agonist mode | AID 485358 | 0.53% of 340,000 active;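 active = activation over 3 SD above normal in the single-dose calcium agonist read, cut at about 30% in these data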; also: 0% is about no effect
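Agonism scored from kinetic calcium signal (1 read/sec, 180 s) following compound pin transfer, after a 10 s baseline. Cells: HEK293 Trex line expressing inducible D2 receptor coupled to calcium, dye-loaded after overnight culture at 30 C.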
Starred values were filed as active, the others as inactive; ? = inconclusive; . = no result shown. The list is not random: actives were taken first. Their share in the collection is about 2.4%.

SMILES	D2 ag-1	D2 PAM-1	D2 antagonist	D2 PAM-2	D2 ag-2
COc1cccc2cc(C(=O)NCc3ccccn3)c(=O)oc12	-2	8	44*	-4	0
O=C(c1cccs1)N1CCN(C(=O)C2CCCO2)CC1 (stereo unspecified)	-1	-1	37*	-7	7
CCOC(=O)c1ccc(-c2ccc3[nH]c4ccccc4c(=O)c3c2)cc1F	-2	-1	31*	9	0
CCOC(=O)CCNC(=O)Nc1ccc2nc(C)n(Cc3cccc(Cl)c3)c(=O)c2c1	0	7	-15	35*	-2
COc1ccccc1CNC(=O)c1cn(C)c2ccc(S(=O)(=O)N(C)C3CCCCC3)cc2c1=O	.	.	.	0	0
Cc1ccc(/C(N)=N/OC(=O)c2cc(-c3ccccc3)nc3ccccc23)cc1	-4	-3	-4	2	0
CCn1cnc2sc(C(=O)N3CCN(Cc4ccc5c(c4)OCO5)CC3)c(C)c2c1=O	.	.	-5	-14	33*
Cn1c2ccccc2c2ncn(CCCN3CCOCC3)c(=O)c21	-2	-6	-1	38*	0
COc1ccc(CCNC(=O)CSc2nc3[nH]ncc3c(=O)n2-c2ccccc2OC)cc1OC	-1	7	37*	9	3
CCc1ccc(S(=O)(=O)c2nnn3c2nc(NCCNC(C)=O)c2cc(Cl)ccc23)cc1	.	.	.	1	0
Cc1noc(C)c1COC(=O)CCOc1ccccc1	-3	-7	-10	-4	0
O=C(CCNC(=O)N1CC(=O)Nc2ccccc21)NCc1ccc(F)cc1	-10	-27	52*	-13	0
Cc1nnnn1CC(=O)Nc1ccccc1[N+](=O)[O-]	2	2	36*	-3	-1
Cc1ccc(NC(=O)C2CCCN(c3ncccn3)C2)cc1F (stereo unspecified)	-2	-4	8	-7	-1
O=C(CCC1N=C2c3ccccc3N=C(SCc3ccc(F)cc3)N2C1=O)NC1CCCCC1 (stereo unspecified)	.	.	.	10	0
O=C(/C=C\c1ccc(-c2ccccc2)o1)c1ccccc1	-4	-14	.	.	.
CC(=NCCc1ccccc1)C1=C(O)CSC1=O	0	?	-12	1	35*
COc1cccc(N2CCN(c3ncnc4c3[nH]c3ccccc34)CC2C)c1 (stereo unspecified)	.	.	-8	8	1
c1ccc(OCCOCCN2CCN(C(c3ccccc3)c3ccccc3)CC2)cc1	-6	-27	-37	-36	-1
CCOc1ccccc1CNC(=O)c1cc(-c2ccc(Cl)s2)nc2ccccc12	.	.	.	0	1
COc1ccc(Cn2ccnc2SCC(=O)Nc2cc(C(F)(F)F)ccc2Cl)cc1	.	.	.	11	1
COc1ccc(-n2nnnc2SCC(=O)c2cccc(OC)c2)cc1	-1	0	14	-5	1
O=c1[nH]c(/C=C/c2ccccn2)nc2ccccc12	-9	-6	37*	2	1
Cc1cc(-c2ccc(C)c(S(=O)(=O)NCCc3ccccc3)c2)on1	.	.	.	1	0
Cc1ccc(N2CC(C(=O)OCC(=O)Nc3cc(C)on3)CC2=O)c(C)c1 (stereo unspecified)	-3	-13	-5	-5	0
SMILES	D2 ag-1	D2 PAM-1	D2 antagonist	D2 PAM-2	D2 ag-2
COc1ccccc1NC(=O)c1ccc(NC(=O)COC(=O)C2CCCO2)cc1 (stereo unspecified)	4	5	41*	10	0
O=C(CSc1nc2c(cnn2-c2cccc(Cl)c2)c(=O)[nH]1)NCC1CCCO1 (stereo unspecified)	8	1	39*	4	0
CSC1=NSC2=NC(=O)/C(=C\c3coc4ccccc4c3=O)C(=N)N12	3	7	30	-8	110*
CC(CN1CCN(CCOCCO)CC1)CN1c2ccccc2Sc2ccc(Cl)cc21 (stereo unspecified)	3	-21	.	.	.
CC1=C(C(=O)Nc2ccc(C)cc2C)C(c2ccc(O)cc2)n2nc(SCC(=O)c3ccc(C)cc3)nc2N1 (stereo unspecified)	.	.	.	8	0
CON/C=C(\C=Nc1ccccc1)c1ncc(C(F)(F)F)cc1Cl	-1	-8	-4	34*	1
CCC(=O)N1CCc2cc(CNS(=O)(=O)c3cc(Cl)ccc3OC)ccc21	.	.	.	-9	1
COc1ccc(-c2nc3sc(CCNC(=O)c4ccc(C(C)(C)C)cc4)c(C)n3n2)cc1	.	.	.	0	1
CC(C)CCOC(=O)C1C2C=CC3(CN(Cc4cccs4)C(=O)C13)O2 (stereo unspecified)	2	-2	33*	0	-1
COc1cc(OC)cc(C(=O)NC(=S)Nc2nc(-c3cc4ccccc4o3)cs2)c1	-2	-25	-2	-9	0
CCCCOc1ccc(CNC(=O)Cc2ccc(NC(=O)N3CCCCc4ccccc43)cc2)cc1	.	.	.	0	0
O=C(CN1CCc2cc3c(cc2C1)OCCCO3)Nc1c(F)cccc1F	-1	-25	42*	-3	1
COc1cccc(CNC(=O)Cc2c(C(=O)O)c(C)cn2C)c1	.	.	.	5	0
CC(=O)N1c2ccc(S(=O)(=O)N(C)CC(=O)NCc3ccccc3)cc2CC1C (stereo unspecified)	-9	-12	1	9	0
O=C(Nc1ccccc1)/C(=C/c1ccccc1)NC(=O)c1ccco1	4	14	30*	3	1
CCOC(=O)C1(CCOc2ccccc2)CCN(Cc2cccc(-n3cccn3)c2)CC1	6	-19	-1	-20	0
CC(NC(=O)Cc1ccc(F)cc1)C(c1cccs1)N1CCN(C)CC1 (stereo unspecified)	-1	3	-1	50*	0
COc1ccc(C(NC(=O)C2CCN(CCOc3ccc(F)cc3)CC2)c2cccs2)cc1 (stereo unspecified)	-4	-17	.	.	.
Cc1ccc(N=Cc2sc(O)c3ccccc23)c(C)c1	-7	?	58*	-9	11
COC(=O)C1=CN(CC2CCCO2)C=C(C(=O)OC)C1c1ccccc1C(F)(F)F (stereo unspecified)	-1	12	43*	6	0
CC1CC(C)(C)Nc2ccc(OC(=O)c3ccco3)cc21 (stereo unspecified)	?	112*	0	10	1
CCOC(=O)/C(=C/c1ccc(N2CCC(c3ccccc3)=N2)cc1)C(C)=O	-1	0	16	-24	37*
COc1cccc(NC(=O)CN2C(=O)CC(c3ccco3)Sc3ccccc32)c1 (stereo unspecified)	.	.	.	13	0
O=C(c1ccc(Oc2ccccc2)cc1)c1nc2c(n1O)CCCC2	5	1	31*	4	0
